The full list was thinned out, with hits kept by preference.
Tg IFNy HTS – T. gondii growth inhibition under IFN-gamma | Toxoplasma gondii growth in IFN-gamma-treated host cells; hits give low values | activity change, negative = inhibition, % (test concentration not listed) | actives 3.8% (n = 69,000) | AID 1259416; in the data active = activity change below about -70%, passing the limit was not always enough;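 also: host cells are HeLa cells infected with Toxoplasma gondii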
A number is an active result; n = inactive; ! = not active in a repeat.

SMILES	Tg IFNy HTS
CS(=O)(=O)N1CCC(Cc2cccc(C(=O)O)c2)C1 (centres undefined)	n
CC(NC(=O)Cc1cc(F)cc(F)c1)C(=O)NC(C(=O)OC(C)(C)C)c1ccccc1 (centres undefined)	n
CN1C(=O)c2cc(NC(=O)c3cccc(F)c3)ccc2OC[C@@H]2O[C@H](CC(=O)NCc3ccccc3Cl)CC[C@H]21	n
COCC(=O)Nc1cccc(-c2ccc3c(c2)OCO3)c1	n
CS(=O)(=O)N1C[C@H]2COC[C@@H](CC(=O)NCc3ccco3)[C@H]2C1	n
O=C(NC1CCSC1=O)c1sc2ccccc2c1Cl (centres undefined)	n
COc1ccc([C@@H]2CC(=O)c3c(O)cc(O)cc3O2)cc1O	-76.9!
CCN1CCOCC2(CCCN(C(=O)Cc3ccsc3)C2)C1 (centres undefined)	-80
CCN(CC)S(=O)(=O)c1ccc2c(c1)cc(C(=O)NCCC(C)N1CCCC1)n2C (centres undefined)	n
Cc1cnn(Cc2nc(-c3ccc(NC(=O)c4ccc(C(F)(F)F)cc4)cc3)oc2C)c1	n
CC(C)Cc1cc(C(=O)N2CCCC2c2cc(C(C)C)on2)n(C)n1 (centres undefined)	n
COCCn1cnc(-c2nc(C(=O)NCc3cnc(C)cn3)c3ccccn23)c1	n
COc1ccc(C2NC(C(=O)O)Cc3c2[nH]c2ccccc32)cc1CN1CCN(c2ccc(F)cc2)CC1 (centres undefined)	n
COc1ccccc1C(=O)Nc1ccc2c3c(cccc13)CC2	-102
CN(C)CC1CN(Cc2ccncc2)Cc2nccn2C1 (centres undefined)	n
COc1ccc(S(=O)(=O)Nc2cncc(C(=O)Nc3cccc(F)c3)c2)cc1OC	n
CCN1CCN(CCCNC(=O)C2=C(C)C(=O)OC23CCN(S(=O)(=O)CC)CC3)CC1	n
O=C1NCC2(CCCN(C(=O)c3cc(=O)[nH]c4ccc(F)cc34)C2)O1 (centres undefined)	n
FC(F)(F)c1cccc(-c2ccc(-c3cccc(C(F)(F)F)c3)o2)c1	n
CN1CCO[C@H]2CN(S(=O)(=O)c3cn(C)cn3)CC[C@@H]2C1	n
COc1ccc(-c2nc(CN3C(=O)C(O)(c4ccc(C)cc4)c4ccccc43)c(C)o2)cc1 (centres undefined)	-124
O=C(NCC(c1cccnc1)c1c[nH]c2ccccc12)Nc1cccc(Br)c1 (centres undefined)	n
CCC(c1ccc(F)cc1)n1cc(C(=O)Nc2ccc3c(c2)N(C)C(=O)CO3)nn1 (centres undefined)	n
FC(F)(F)c1cc(-c2nnc(N3CCCC3)o2)cc(C(F)(F)F)c1	n
Cc1nc(C)c(C(=O)N2CC(C(=O)N3CCCCCC3)C2)o1	n
SMILES	Tg IFNy HTS
Cc1ccc(C2c3[nH]c4ccccc4c3CCN2C(=O)c2ccco2)cc1 (centres undefined)	n
Cc1ccc(-c2nc(C)c(CCNC(=O)C(=O)Nc3ccc4c(c3)OCO4)s2)cc1	n
CCOc1ccc(C(=O)Nc2ccc(-c3nc(Cn4cc(C)cn4)c(C)o3)cc2)cc1	-90.6
C=CCN1C(=O)CCC12CCCN(C(=O)c1ccsc1)CC2 (centres undefined)	n
CCN1c2ccccc2C(=O)NC12CCN(C(=O)Nc1cc(C)ccc1OC)CC2	n
CC(=O)Nc1ccc(C23CC4CC(CC(C4)C2)C3)c(C)c1	n
O=C(c1cccs1)N1CCN(S(=O)(=O)c2cc3c4c(c2)CCN4C(=O)CC3)CC1	n
COc1ccc(C[C@H](NC(=O)[C@H](C)NC(=O)CN2CCOCC2)C(=O)N[C@@H](Cc2ccccc2)C(=O)[C@]2(C)CO2)cc1	-74
CNC(=O)CN1CCC2(CCCN(c3cnccn3)C2)CC1	n
O=C(Nc1ccc(F)cc1Cl)c1c(O)c2cccnc2n(-c2ccc(F)cc2)c1=O	n
COc1ccccc1C(=O)NCCc1sc(-c2ccc(F)cc2)nc1C	-107
CCOC(=O)C1CCN(C(=O)c2cc3cccnc3n(Cc3ccc(F)cc3)c2=O)CC1	n
O=c1cc(-c2ccccc2)oc2cc(O)c(O)c(O)c12	-77!
Cc1cc(C)n(C(C)C(=O)NCCS(=O)(=O)N(C)C)n1 (centres undefined)	n
c1ccc(CCc2nc(CCOc3ccccc3)n[nH]2)cc1	n
CCC(C)[C@H]1O[C@]2(C=C[C@@H]1C)C[C@@H]1C[C@@H](C/C=C(\C)[C@@H](OC3C[C@H](OC)C(O[C@H]4C[C@H](OC)[C@@H](NC(C)=O)[C@H](C)O4)[C@H](C)O3)[C@@H](C)/C=C/C=C3\CO[C@@H]4[C@H](O)C(C)=C[C@@H](C(=O)O1)[C@]34O)O2 (some centres undefined)	n
c1ccc(-c2nc3c(c(NCC4CNCCOC4)n2)CCC3)cc1 (centres undefined)	n
Cc1cc(C)n(CC2(CNC(=O)CN3CCCN(C)CC3)CC2)n1	n
CCOc1ccc(S(=O)(=O)Nc2ccc3c(c2)CCC(=O)N3CC(C)C)cc1	n
CC1CCN(c2ncnc3c2cnn3CC(=O)NCCCc2ccccc2)CC1	n
COc1cc2ncn(-c3cc(OCc4ccccc4C(F)(F)F)c(C(N)=O)s3)c2cc1OC	-88
COc1ccccc1-c1cc(C(=O)Nc2cccc(CCc3ccncc3)c2)[nH]n1	-92
CN1CCCc2sc(C(=O)N3CCC(N(C)C)CC3)nc21	n
Cc1ccccc1NC(=O)c1c(O)c2cccnc2n(-c2cccc(F)c2)c1=O	-94
COc1cccc(C(=O)NCCc2sc(-c3ccc(F)cc3)nc2C)c1OC	n
SMILES	Tg IFNy HTS
CCc1ccccc1NC(=O)c1nnn(Cc2nc(-c3cc(Br)ccc3OC)oc2C)c1C	n
O=S(=O)(c1ccc(F)c(Cl)c1)N1CCC2(CC1)Nc1cc(F)ccc1-n1cccc12	n
Cc1cccc(Nc2nc(C(=O)NCc3cccc(Cl)c3)nc3ccccc23)c1	-96.3
CCc1ccccc1S(=O)(=O)N1CCc2nc(-c3cccc(OC)c3)sc2C1	-91
Cc1oc(-c2ccc(C(=O)NC(C)c3ccccc3)cc2)nc1CN1CCN(c2ccccc2)CC1 (centres undefined)	n
CCOC(=O)c1nnsc1N1CCC(c2ccccc2)CC1	n
CCN(C/C=C/c1ccccc1)C(=O)c1cccc2cnccc12	n
Cc1c(CN(C)Cc2cccc(C(C)(C)C)c2O)cnn1C	-93
Cc1cc(C)c2c(=O)n(Cc3nc(-c4ccccc4Cl)oc3C)c(=O)n(-c3ccccc3)c2n1	n
CN1C(=O)c2cc(NC(=O)NCc3ccccc3)ccc2OC[C@H]2O[C@H](CC(=O)NCC3CCCCC3)CC[C@H]21	n
C[C@H]1CN([C@@H](C)CO)S(=O)(=O)c2ccc(Br)cc2O[C@H]1CN(C)C(=O)Nc1ccccc1F	n
COCCCN1CCc2nc(SCc3nc(-c4cccc(Cl)c4)oc3C)[nH]c(=O)c2C1	n
Cc1c(C(C)NC(=O)c2ccc(Cl)c(NCc3ccccn3)c2)cnn1C (centres undefined)	n
CCC(C)N(Cc1ccncc1)C(=O)c1c(F)cc(OC)cc1F (centres undefined)	n
O=C(NCCc1csc(-c2cccc(F)c2)n1)c1cccc(F)c1	n
CN(C)c1ccc(CNc2nc(-c3nnc(-c4ccccc4)o3)nc3ccccc23)cc1	n
CC(=O)Nc1ccc(OCc2ncc(C(F)(F)F)cc2Cl)cc1	n
COc1ccc(-c2cc3c(=O)n(Cc4nc(-c5ccccc5OC)oc4C)ccn3n2)cc1	n
O=C(Cn1c(=O)cc(C(=O)N2CCCCC2)c2ccccc21)NCCc1ccccc1	n
CCOC(=O)CN(C(=O)COc1nc(C)cc(C)c1C#N)c1ccccc1	n
Cc1cccc(-c2nccn2C(C)Cn2nc(C)cc2C)n1 (centres undefined)	n
CNc1nc(C2CCN(C(=O)c3c(C(C)C)noc3C)CC2)nc2c1CN(C(C)=O)CC2	n
O=C(NCc1cccc(F)c1)Nc1ccc(-c2nc(-c3ccccc3)co2)cc1	n
CN1C(=O)CCc2cc(C(=O)NCc3cccnc3)ccc21	n
Cc1ccc(-c2ncc(CN(Cc3ccccc3)Cc3cccc(C)n3)cn2)cc1	-79
SMILES	Tg IFNy HTS
COc1cc2ncnc(Nc3cccc(Br)c3)c2cc1OC	-79
CCc1c(C)sc2ncnc(-c3ccc(C(=O)N(C)C)cc3)c12	n
COc1ccc(OCCc2cc(C3CCN(C(=O)c4ccccc4)C3)n[nH]2)cc1 (centres undefined)	n
COc1ccc(C(=O)N2CCc3c([nH]c4ccccc34)C2c2ccc(F)cc2)cc1OC (centres undefined)	n
c1ccc(-n2nnnc2CSc2nc3ccccc3[nH]2)cc1	n
CN1C(=O)c2cc(NC(=O)c3ccc4c(c3)OCO4)ccc2OC[C@H]2O[C@H](CC(=O)O)CC[C@@H]21	n
Cc1cc(C(=O)Nc2ccc3c(c2)C(=O)N(C)[C@@H]2CC[C@H](CC(=O)NCc4ccc(-c5ccccc5)cc4)O[C@@H]2CO3)no1	-87
COC(=O)c1c(C)nn(-c2ccccc2)c1-c1cc(C)on1	n
